MEKK2wt PB1 HTS = raises or lowers MEK5 binding to wildtype human MEKK2 PB1 domain | 290,000 compounds, 1.1% hits | Q9Y2U5 | bead flow cytometry, Alexa488-MEK5 binding to MEKK2 WT; actives lie on both sides | binding response (% of control), % at 10 µM | AID 1531; in the data active means binding response below about 67% or above about 130%
CHT PAM = allosteric activators of human choline transporter CHT. Q9GZV3. CHT-expressing cells, membrane potential dye, choline EC20; hits give high values; LV-AA mutant CHT in HEK293 cells. B-score at 10 µM. 310,000 compounds, 0.49% hits;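 active means initial fluorescence not abnormally high and integrated response B-score, plate-corrected, over 3 SD above library mean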
Target sequence (Q9GZV3 whole entry, looked up): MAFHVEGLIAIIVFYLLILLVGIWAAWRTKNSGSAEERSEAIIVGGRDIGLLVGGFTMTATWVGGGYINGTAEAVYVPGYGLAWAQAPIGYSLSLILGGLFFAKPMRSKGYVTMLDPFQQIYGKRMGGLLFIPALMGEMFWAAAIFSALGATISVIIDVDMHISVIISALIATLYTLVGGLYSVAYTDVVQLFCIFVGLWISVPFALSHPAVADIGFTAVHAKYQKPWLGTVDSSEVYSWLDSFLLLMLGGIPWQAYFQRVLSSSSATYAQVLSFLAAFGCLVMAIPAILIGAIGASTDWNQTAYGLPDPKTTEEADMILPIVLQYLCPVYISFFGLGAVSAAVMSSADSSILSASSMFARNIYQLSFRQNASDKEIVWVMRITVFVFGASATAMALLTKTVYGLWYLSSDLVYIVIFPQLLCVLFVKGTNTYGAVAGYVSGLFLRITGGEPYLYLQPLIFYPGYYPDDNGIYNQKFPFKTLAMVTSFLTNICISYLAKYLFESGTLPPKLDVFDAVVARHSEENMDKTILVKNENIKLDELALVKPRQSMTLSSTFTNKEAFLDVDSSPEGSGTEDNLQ
SUMO Mot1 rescue = inhibitors of SUMOylation pathway: yeast Mot1-301 growth rescue. S. cerevisiae Mot1-301 growth rescue, ATP luminescence, 38.5C; percent above DMSO median, 100 means doubled. growth rescue, % at 18.8 µM. AID 2716. 320,000 compounds, 1% hits;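 active means every valid replicate shows activation above 250% relative to neutral control wells; inactive means the rest, any valid replicate at or below 250%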
CHT inh = human CHT choline transport inhibition; AID 488975; 310,000 compounds, 0.86% hits; Q9GZV3; B-score at 10 µM; CHT-expressing cells, membrane potential dye, choline response; hits give low values;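 active means B-score over 3 SD under the library average, and starting fluorescence ratio not unusually high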;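 further: choline stimulus applied at its EC90 after an EC20 pre-addition; B-score computed on integrated fluorescence ratio after choline addition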
MEKK2mut PB1 HTS = signal of MEK5 binding to mutant human MEKK2 PB1 domain; bead flow cytometry, Alexa488-MEK5 binding to MEKK2 mutant; percent response, % at 10 µM; 290,000 compounds, 0.35% hits; AID 1530; in the data active means percent response above about 24%, passing the limit was not always enough
MEKK3 PB1 HTS = modulators (inhibitors or enhancers) of MEK5 binding to human MEKK3 PB1 domain; 290,000 compounds, 1.4% hits; AID 1529; bead-based flow cytometry, Alexa488-MEK5 binding to MEKK3; actives lie on both sides; 0 = blocked by unlabeled MEK5, 100 = vehicle; Q99759; binding response (% of control), % at 10 µM;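 active means binding response more than 3 SD above or below the average of its plate-row segment, actives on both sides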;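 further: Alexa488 bead fluorescence after subtracting the streptavidin-only scavenger bead signal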
CHT block conf = human CHT inhibition, confirmatory screen; CHT-expressing cells, choline membrane potential dye; LV-to-AA substituted CHT, HEK293 cells; 2,400 compounds, 70% hits; CHT activity remaining % of control (hits give low values), % at 10 µM; shares compounds with CHT inh; AID 493221;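 active means choline transporter activity left, mean of duplicates at 10 µM, below buffer-only control mean minus 3 SD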;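 further: depolarization triggered by choline at its EC90 following an EC20 pre-addition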
HEK293 MPD ctr = counter-screen for CHT inhibitors: effect in parental HEK293 cells. shares compounds with CHT inh. membrane potential dye, choline response; active = decrease or increase beyond buffer ±3SD. membrane potential ratio readout (active if shifted either direction beyond buffer ±3SD; no single direction) at 10 µM. 2,400 compounds, 4% hits. AID 493222;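 further: parental cells lack the transporter so any hit is non-specific; ratio is peak minus trough fluorescence over baseline after EC90 choline challenge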
Numbers stand for hits; i = inactive; nt = no result given. Shown are actives, neighbours in structure and some others; about 4.1% of the full set was active somewhere.

SMILES	MEKK2wt PB1 HTS	CHT PAM	SUMO Mot1 rescue	CHT inh	MEKK2mut PB1 HTS	MEKK3 PB1 HTS	CHT block conf	HEK293 MPD ctr
O=C(NC(=S)NNC(=O)[C@H]1C[C@@H]1c1ccccc1)c1cccc(F)c1	i	i	i	-7.8	i	i	49%	i
Cc1ccccc1NC(=S)NNC(=O)c1ccncc1	i	i	i	-6.1	i	i	61%	i
CC1CCN(S(=O)(=O)c2nnc(NC(=O)c3cccc(Cl)c3)s2)CC1	i	i	i	-6.6	i	i	i	i
CCCCn1c(CN2CCN(c3ccccc3)CC2)nc2c1c(=O)n(C)c(=O)n2C	i	i	i	-9.6	i	i	-41.9%	i
CCOc1cc(N2CCOCC2)c(OCC)cc1NC(=O)CN1C(=O)N(C)C2(CCCCC2)C1=O	nt	nt	i	nt	nt	nt	nt	nt
COc1ccc([N+](=O)[O-])c(S(=O)(=O)c2ccccc2)n1	i	i	i	-5.3	i	i	44%	i
COc1cccc(NC(=O)CCNS(=O)(=O)c2ccc3c(c2)CC(C)N3C(=O)C2CC2)c1 (configuration not stated)	i	i	i	-5.2	i	i	i	i
CC(Sc1nc2ccccc2s1)C(=O)Nc1nnc(C(C)C)s1 (configuration not stated)	i	i	i	-5.3	i	i	i	i
CCNC(=O)C(=O)NCc1ccncc1	i	i	i	i	i	i	nt	nt
Cc1ccc(NC(=O)COC(=O)/C=C/c2cccs2)c(C)c1	i	i	i	i	i	i	nt	nt
CC(C)c1cc(C(=O)NNC(=S)NC2CCCCC2)cs1	i	i	i	-5.6	i	i	66%	i
O=C(CSc1ncnc2scc(-c3ccccc3)c12)NC1CCS(=O)(=O)C1 (configuration not stated)	i	i	i	-6.2	i	i	i	i
CN1CCN(c2ccc([N+](=O)[O-])cc2C(=O)c2ccc(Cl)cc2)CC1	i	i	i	-5	i	i	68%	i
CCN(CC)C(=O)CSc1nc2ccc(NC(=O)CSc3nccn3C)cc2s1	i	i	i	-9.6	i	i	25%	i
COc1ccccc1C(=O)NC1CCN(C(=S)NCCc2ccccc2)CC1	i	i	i	-6.3	i	i	50%	i
c1ccc(-c2ccccc2OCc2nnc3n2CCC3)cc1	i	i	i	-5.3	i	i	60%	i
O=[N+]([O-])c1cccnc1S(=O)(=O)c1ccccc1	i	i	i	i	i	i	nt	nt
COc1ccc([N+](=O)[O-])c(S(=O)(=O)c2ccc(Cl)cc2)n1	i	i	i	-6.6	i	i	48%	i
COc1ccc(C(C(=O)NC2CCCCC2)N(C(=O)c2ccco2)c2ccccc2C(C)=O)cc1OC (configuration not stated)	i	i	i	-5.1	i	i	71%	i
O=C(NCc1ccncc1)C(=O)N/N=C/c1ccccn1	i	i	i	i	i	i	nt	nt
CN(Cc1nc(-c2cccnc2)no1)S(=O)(=O)c1ccc(Br)cc1	i	i	nt	-5.7	i	i	62%	i
CCCCOc1cccc(C(=O)NNC(=S)NC2CCCCC2)c1	i	i	i	-8.8	i	i	69%	i
Clc1ccc(CN2CCCCCC2)cc1	i	i	i	i	i	i	nt	nt
Cc1ccccc1C(=O)OC(C)CN1CCN(C)CC1 (configuration not stated)	i	i	i	-6.1	i	i	46%	i
COc1cc(/C=N/NC(=O)c2ccc3c(c2)OCO3)ccc1O	i	i	i	i	i	i	nt	nt
SMILES	MEKK2wt PB1 HTS	CHT PAM	SUMO Mot1 rescue	CHT inh	MEKK2mut PB1 HTS	MEKK3 PB1 HTS	CHT block conf	HEK293 MPD ctr
Cc1cccc2cc(C#N)c(NCCNS(=O)(=O)c3ccc4c(c3)OCCO4)nc12	i	i	i	i	i	i	nt	nt
COc1ccc2nc(N3CCCC(C(=O)NCCCN4C(C)CCCC4C)C3)sc2c1 (configuration not stated)	i	i	i	i	i	i	nt	nt
Cc1cc(N(CCO)CCO)ccc1N=Nc1cc(F)ccc1F	i	i	i	-5.4	i	i	56%	i
COC(=O)c1ccc2[nH]c(C)cc(=O)c2c1	i	i	i	i	i	i	nt	nt
CC(=O)c1ccc(NC(=S)N2CCCCCC2)cc1	i	i	i	i	i	i	nt	nt
Cc1cc(C)c(C#N)c(N)n1	i	i	i	-8.6	i	i	i	i
Cc1ccc(NC(=O)CCN2C(=O)c3cccc([N+](=O)[O-])c3C2=O)c(Br)c1	i	i	i	i	i	i	nt	nt
CC1C(=O)N(Cc2cccc(F)c2)c2ccccc2N1C(=O)c1ccccc1 (configuration not stated)	i	i	i	i	i	i	nt	nt
O=C(Nc1nnc(-c2ccc(F)cc2)o1)c1cc(Cl)sc1Cl	i	i	i	-6.8	i	i	63%	i
Cc1cc(C)nc(/N=C(\NC(=O)C(C)(C)C)Nc2ccc(F)cc2)n1	i	i	i	i	i	i	nt	nt
CCn1ccnc1CN(C)Cc1c(C(=O)N2CCCCCCC2)nc2ccc(Cl)cn12	i	i	i	i	i	i	nt	nt
COC(=O)CSc1nnc(-c2ccc(NS(=O)(=O)c3ccccc3)cc2)o1	i	i	i	-5.9	i	i	39%	i
O=c1c2ccc([N+](=O)[O-])cc2ncn1Cc1ccccc1C(F)(F)F	i	i	i	i	i	i	nt	nt
Cc1ccccc1C(C(=O)NCc1ccco1)N(CC1CCCO1)C(=O)Cn1nnc2ccccc21 (configuration not stated)	i	i	i	i	i	i	nt	nt
Cc1nn2c(N3CCN(CCO)CC3)c3c(nc2c1-c1ccccc1)CCCC3	i	i	i	-9	i	i	31%	i
O=C(c1cccc(OC2CCN(Cc3ccc(F)cc3Cl)CC2)c1)N1CCCC1	i	i	i	-5.4	i	i	36%	i
Cc1cccc(C(=O)NNC(=S)NC(=O)c2ccccc2)c1	nt	i	i	-7.4	nt	nt	41%	i
CC#CC(=O)N1CCCC(C(=O)c2ccc(SC)cc2)C1 (configuration not stated)	i	i	i	i	i	i	nt	nt
O=C(NCc1ccc(OC(F)(F)F)cc1)C1CC(c2c(Cl)cccc2Cl)=NO1 (configuration not stated)	i	i	i	i	i	i	nt	nt
